Measurements: PubChem BioAssay (NCATS)
Several values for one entry are separate records, joined by “and”; a condition that tells them apart may be missing. Equal values may be shown once. Unmarked numbers belong to inactive results. Results filed as inconclusive are left out. Activity calls are given as the source filed them. Unless noted, calls follow the shape of the dose curve; as a rule, active = well fitted inhibition curve with a large enough effect; inconclusive = small, poorly fitted or top-dose-only effect; inactive = flat fitted curve, though single readings scatter.

tested on: SC27B; assay: qHTS profiling for inhibitors of Plasmodium falciparum proliferation (AID 504749); also: nearly all actives have a fitted effect of over 60% in size; also: potency is read from the fitted curve at half-maximal effect;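 as to activity, negative = inhibition: 0% = DMSO vehicle and full inhibition = artemisinin control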; conditions: P. falciparum in erythrocytes, SYBR Green DNA, 72 h; series mostly up to 12.8 µM; activity, negative = inhibition: at the top concentration
In short: (§1)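 P. falciparum-infected erythrocytes (0.3% parasitemia, 2.5% hematocrit final) were exposed to compounds for 72 h at 37 C in 5% CO2, then lysed with SYBR Green buffer overnight at room temperature; parasite DNA fluorescence was normalized to artemisinin and DMSO controls.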

Compound	activity, negative = inhibition
C[N+](C)(C)CC(O)CC(=O)O (centres undefined)	6.33% [at 28.7 µM]
CC(C)N1CCN(c2ccc(OC[C@@H]3CO[C@@](Cn4cncn4)(c4ccc(Cl)cc4Cl)O3)cc2)CC1	2.7%
C[C@@H]1CCC[C@H](C)N1NC(=O)c1ccc(Cl)c(S(N)(=O)=O)c1	5.58%
O=C(Cc1cccs1)NC1C(=O)N2C(C(=O)[O-])=C(C[n+]3ccccc3)CSC12 (centres undefined)	6.51% [at 28.7 µM]

tested on: TAB109; assay: as above; conditions: P. falciparum in erythrocytes, SYBR Green DNA, 72 h; series mostly up to 12.8 µM; activity, negative = inhibition: at the top concentration
In short: as §1

Compound	activity, negative = inhibition
C[N+](C)(C)CC(O)CC(=O)O (centres undefined)	7.11% [at 28.7 µM]
CC(C)N1CCN(c2ccc(OC[C@@H]3CO[C@@](Cn4cncn4)(c4ccc(Cl)cc4Cl)O3)cc2)CC1	11%
C[C@@H]1CCC[C@H](C)N1NC(=O)c1ccc(Cl)c(S(N)(=O)=O)c1	16.6%
O=C(Cc1cccs1)NC1C(=O)N2C(C(=O)[O-])=C(C[n+]3ccccc3)CSC12 (centres undefined)	2.25% [at 28.7 µM]

tested on: TAB113; assay: as above; conditions: P. falciparum in erythrocytes, SYBR Green DNA, 72 h; series mostly up to 12.8 µM; activity, negative = inhibition: at the top concentration
In short: as §1

Compound	activity, negative = inhibition
C[N+](C)(C)CC(O)CC(=O)O (centres undefined)	2.29% [at 28.7 µM]
CC(C)N1CCN(c2ccc(OC[C@@H]3CO[C@@](Cn4cncn4)(c4ccc(Cl)cc4Cl)O3)cc2)CC1	1.87%
C[C@@H]1CCC[C@H](C)N1NC(=O)c1ccc(Cl)c(S(N)(=O)=O)c1	7.48%
O=C(Cc1cccs1)NC1C(=O)N2C(C(=O)[O-])=C(C[n+]3ccccc3)CSC12 (centres undefined)	9.12% [at 28.7 µM]

tested on: TAB165; assay: as above; conditions: P. falciparum in erythrocytes, SYBR Green DNA, 72 h; series mostly up to 12.8 µM; activity, negative = inhibition: at the top concentration
In short: as §1

Compound	activity, negative = inhibition
C[N+](C)(C)CC(O)CC(=O)O (centres undefined)	-3.42% [at 28.7 µM]
CC(C)N1CCN(c2ccc(OC[C@@H]3CO[C@@](Cn4cncn4)(c4ccc(Cl)cc4Cl)O3)cc2)CC1	0.0323%
C[C@@H]1CCC[C@H](C)N1NC(=O)c1ccc(Cl)c(S(N)(=O)=O)c1	4.89%
O=C(Cc1cccs1)NC1C(=O)N2C(C(=O)[O-])=C(C[n+]3ccccc3)CSC12 (centres undefined)	9.34% [at 28.7 µM]

tested on: W2; assay: as above; conditions: P. falciparum in erythrocytes, SYBR Green DNA, 72 h; series mostly up to 12.8 µM; activity, negative = inhibition: at the top concentration
In short: as §1

Compound	activity, negative = inhibition	Potency
C[N+](C)(C)CC(O)CC(=O)O (centres undefined)	4.99% [at 28.7 µM]	–
CN(C)CC/C=C1\c2ccccc2CSc2ccccc21	–	1.28 µM (active)
CC(C)N1CCN(c2ccc(OC[C@@H]3CO[C@@](Cn4cncn4)(c4ccc(Cl)cc4Cl)O3)cc2)CC1	-6.77%	–
C[C@@H]1CCC[C@H](C)N1NC(=O)c1ccc(Cl)c(S(N)(=O)=O)c1	-0.407%	–
O=C(Cc1cccs1)NC1C(=O)N2C(C(=O)[O-])=C(C[n+]3ccccc3)CSC12 (centres undefined)	0.301% [at 28.7 µM]	–

target: Nuclear receptor subfamily 1 group I member 2 (Rattus norvegicus) (UniProt Q9R1A7); assay: qHTS assay for small molecule activators of the rat pregnane X receptor (rPXR) signaling pathway (AID 651751; call rule not given here; also: 0% is about no effect); conditions: rPXR reporter cells, luciferase (One-Glo), 24 h
Sequence (Q9R1A7 whole entry, looked up): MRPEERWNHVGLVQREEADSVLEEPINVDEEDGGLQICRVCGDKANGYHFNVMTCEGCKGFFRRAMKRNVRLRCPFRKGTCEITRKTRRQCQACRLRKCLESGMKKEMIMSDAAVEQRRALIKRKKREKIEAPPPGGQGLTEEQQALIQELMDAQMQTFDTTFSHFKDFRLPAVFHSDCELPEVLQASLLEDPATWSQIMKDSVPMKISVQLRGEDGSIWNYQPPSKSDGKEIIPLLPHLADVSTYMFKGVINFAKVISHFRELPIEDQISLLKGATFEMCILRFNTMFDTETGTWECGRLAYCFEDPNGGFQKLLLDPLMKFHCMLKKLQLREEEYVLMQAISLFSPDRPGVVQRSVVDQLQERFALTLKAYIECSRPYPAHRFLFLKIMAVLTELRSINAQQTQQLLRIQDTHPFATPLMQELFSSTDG

Compound	max response
C=C(C)[C@H]1CC=C(C)C(=O)C1	-2.55% and 3.05%
C=CC(C)(O)CCC=C(C)C (centres undefined)	2.77% and 2.88%
COS(C)(=O)=O	0.398%
